# Source: PubChem BioAssay (NCI)
# About 83,000 compounds went through this panel and 20% of them were active in at least one assay; those are over-represented in the sample as a whole.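 Method: cells in 96-well plates; compound added at one concentration; 48 h incubation; percent growth measured; values under 10 scored active.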 Values without a mark were called inactive. Active and inactive are the calls of the source.
# Experiments:
# Assay in all cases: NCI-60 one-dose screen, 48 h (100 = growth as untreated, 0 = no growth, -100 = all killed)
# SR leukemia = conditions: 10 µM unless noted
# RPMI-8226 leukemia = conditions: 10 µM
# OVCAR-8 ovarian = conditions: 10 µM unless noted
# OVCAR-5 ovarian = conditions: 10 µM unless noted
# SK-OV-3 ovarian = conditions: 10 µM
# OVCAR-3 ovarian = conditions: 10 µM unless noted
# HS 578T breast = conditions: 10 µM unless noted
# NCI/ADR-RES ovarian = conditions: 10 µM unless noted
# T-47D breast = conditions: 10 µM
# BT-549 breast = conditions: 10 µM unless noted
# MDA-MB-435 melanoma = conditions: 10 µM unless noted
# SW-620 colon = conditions: 10 µM unless noted
# MCF7 breast = conditions: 10 µM unless noted
# HCT-116 colon = conditions: 10 µM unless noted
# HCC-2998 colon = conditions: 10 µM unless noted
# KM12 colon = conditions: 10 µM unless noted
# IGROV1 ovarian = conditions: 10 µM unless noted
# OVCAR-4 ovarian = conditions: 10 µM unless noted
SMILES,growth (SR leukemia),growth (RPMI-8226 leukemia),growth (OVCAR-8 ovarian) [%],growth (OVCAR-5 ovarian) [%],growth (SK-OV-3 ovarian) [%],growth (OVCAR-3 ovarian),growth (HS 578T breast) [%],growth (NCI/ADR-RES ovarian),growth (T-47D breast) [%],growth (BT-549 breast) [%],growth (MDA-MB-435 melanoma) [%],growth (SW-620 colon),growth (MCF7 breast),growth (HCT-116 colon),growth (HCC-2998 colon) [%],growth (KM12 colon) [%],growth (IGROV1 ovarian) [%],growth (OVCAR-4 ovarian) [%]
Cc1oc2c(c1C(=O)N1CC[C@@H](N)C1)C(=O)c1c(c(O)c3ccccc3c1O)C2=O,1.4% (active),12.4%,12.9,85.3,35.3,3.52% (active),34.3,8.79% (active),61.8,79,40.3,3.53% (active),-1.04% (active),5.14% (active),12.3,15.7,–,–
CCOC(=O)c1c(Cl)c2c(n1Cc1ccc(OC)cc1)-c1oncc1CCC2,23.7%,52.4%,81.5,90.1,105,102%,–,80.6%,83.6,70.4,101,71.1%,82.3%,62.3%,66.9,96.8,84.4,–
Clc1ccccc1Nc1ccc2nnc(-c3ccncc3)n2n1,38.6%,96.2%,101,106,121,110%,–,105%,100,101,98,114%,95.9%,101%,118,101,–,–
COc1ccc(C(=O)COc2cccc(/C=C3\CSc4ccc(C)cc4C3=O)c2)cc1,-7.75% (active),-23.5% (active),66.4,–,107,97.5%,110,–,79.7,108,69.5,-21.5% (active),30.9%,53.1%,–,79.6,–,90.2
O=C(O)C[C@H](O)C[C@H](O)/C=C/c1c(C2CC2)nc2ccccc2c1-c1ccc(F)cc1,12.1%,–,61.5,79,93.7,103%,70.1,37.2%,95.9,75.1,93.9,83.3%,96.3%,63.3%,99,102,53.4,111
O=c1oc2ccccc2cc1-c1csc(N/N=C/c2cc3ccccc3nc2Cl)n1,129%,108%,103,98.6,–,108%,107,99.7%,90.8,105,–,106%,90.7%,105%,102,100,93.3,–
